Test results published in PubChem BioAssay (EPA / NIEHS).
The source holds several records for some structures; these can differ, active in one and inactive in another. The source made the active and inactive calls. The calls were made as follows: active = hit-call score of the fitted dose curve at least 0.9, where 1 is the maximum; inactive = score below 0.9.

These compounds were tested on Matrix Metallopeptidase 1 (MMP1), MMP1 (gene 4312) (assay: BSK_BE3C_MMP1: BioMAP Diversity Plus: BE3C Assay for Matrix Metallopeptidase 1 (MMP1) Biomarker Activity (AID 2283024)). Conditions: primary human bronchial epithelial cells; actives raise or lower the signal.
Procedure: BSK_BE3C is a cell-based, multiplexed-readout assay that uses bronchial epithelial cell, a human lung primary cell, with measurements taken at 24 hours after chemical dosing in a 96-well plate.BSK_BE3C_MMP1 is an assay component measured in the BSK_BE3C assay. It measures MMP-1 antibody related to regulation of gene expression using ELISA technology.Data from the assay component BSK_BE3C_MMP1 was analyzed into 1 assay endpoint. This assay endpoint, BSK_BE3C_MMP1, was analyzed with bidirectional fitting relative to DMSO as the negative control and baseline of activity. Using a type of binding reporter, gain or loss-of-signal activity can be used to understand changes in the signaling as they relate to the gene MMP1. Furthermore, this assay endpoint can be referred to as a primary readout, because this assay has produced multiple assay endpoints where this one serves a signaling function. To generalize the intended target to other relatable targets, this assay endpoint is annotated to the protease intended target family, where the subfamily is matrix metalloproteinase.
The levels of cell surface (or secreted, indicated by the prefix "s") biomarker endpoints were measured by ELISA. Overt cytotoxicity to cells in confluent adherent cultures (all systems other than the BT system) was assessed by measuring total protein levels using sulforhodamine B (SRB) staining in parallel cultures at the time of biomarker measurements, indicated as SRB endpoints. For proliferation assays for adherent cell types, individual cell types are cultured at sub-confluence and relative cell numbers quantified by SRB staining at time points optimized for each system (48 h: 3C and CASM3C systems; 72 h: BT and HDF3CGF systems; 96 h: SAg system). SRB was performed by staining cells with 0.1% SRB after fixation with 10% TCA and reading wells at 560 nm.Viability and proliferation of PBMC (T cells) was quantified by Alamar Blue reduction for the SAg and BT systems. For PBMC viability (referred to as PBMC Cytotoxicity within the assay endpoint names), cells were plated (75,000/well in a 96-well plate) and then chemical samples added for 1 h before addition of activators, SEB and TSST-1 (20 ng/mL final concentration each). Cells were incubated for 90 h. Then, Alamar Blue (20 uL/well) (Invitrogen, Cat DAL1100) was added for 6 h, and the plates were read with a fluorescence microplate reader at 546/580 nm (excitation/emission). For PBMC proliferation, cells were plated and activated as above but incubated for only 16 h prior to addition of Alamar Blue. Plates were read after 6 h.

Row | Compound | outcome | AC50
1 | COc1c(Cl)ccc(Cl)c1C(=O)O | inactive | 
2 | C#CCOC(=O)[C@@H](C)Oc1ccc(Oc2ncc(Cl)cc2F)cc1 | inactive | 
3 | S=C([S-])NCCNC(=S)[S-].[Mn+2] | inactive | 
4 | CCCN(CCC)C(=O)SCC | inactive | 
5 | S=C(S)NCCNC(=S)S.[Mn+2].[S-]C([S-])=NCCN=C([S-])[S-].[Zn+2] | inactive | 1.34 µM (active)
6 | O=C(c1ccc(O)cc1O)c1ccc(O)cc1O | inactive | 
7 | OB(O)O | inactive | 
8 | COC(=O)c1c(Cl)nn(C)c1S(=O)(=O)NC(=O)Nc1nc(OC)cc(OC)n1 | inactive | 
9 | CCCCC(CC)CN1C(=O)C2C3C=CC(C3)C2C1=O (stereo not given) |  | 15.9 µM (active)
10 | CCSC(=O)N(CC(C)C)CC(C)C | inactive | 
11 | CCCCCCC(C)OC(=O)COc1nc(F)c(Cl)c(N)c1Cl (stereo not given) | inactive | 
12 | C[C@]12CC[C@@H]3c4ccc(O)cc4C[C@@H](CCCCCCCCCS(=O)CCCC(F)(F)C(F)(F)F)[C@H]3[C@@H]1CC[C@@H]2O (stereo not given in full) |  | 0.907 µM (active)
13 | CSC(=O)c1cccc2nnsc12 | inactive | 
14 | CCOC(=O)[C@H](C)Oc1ccc(Oc2nc3ccc(Cl)cc3o2)cc1 | inactive | 
15 | O=C(c1ccccc1)C1CCCCC1 | inactive | 
16 | CC1(C)C(C=C(Cl)Cl)C1C(=O)OCc1cccc(Oc2ccccc2)c1 (stereo not given) | inactive | 
17 | COC(=O)c1ccccc1S(=O)(=O)NC(=O)Nc1nc(OC(F)F)cc(OC(F)F)n1 | inactive | 
18 | c1ccc(Nc2ccccc2)cc1 | inactive | 
19 | CCC(O)=C1C(=O)CC(C(=O)O)CC1=O (stereo not given) | inactive | 
20 | CCN(Cc1c(F)cccc1Cl)c1c([N+](=O)[O-])cc(C(F)(F)F)cc1[N+](=O)[O-] | inactive | 

Row | Compound | outcome | AC50
21 | Oc1ccc(C(c2ccc(O)cc2)C(Cl)(Cl)Cl)cc1 |  | 33.1 µM (active)
22 | CC(=O)S[C@@H]1CC2=CC(=O)CC[C@]2(C)[C@H]2CC[C@@]3(C)[C@@H](CC[C@@]34CCC(=O)O4)[C@H]12 | inactive | 
23 | Cc1nn(C)c(Oc2ccccc2)c1C=NOCc1ccc(C(=O)OC(C)(C)C)cc1 |  | 4.59 µM (active)
24 | CC(C)(C)[C@@H](O)[C@@H](Cc1ccc(Cl)cc1)n1cncn1 | inactive | 
25 | COCCO | inactive | 
26 | O=C(Nc1ccc([N+](=O)[O-])cc1Cl)c1cc(Cl)ccc1O | inactive | 
27 | CCOC(=O)c1ccc(O)cc1 | inactive | 
28 | CCC(C)OC(=O)N1CCCCC1CCO (stereo not given) | inactive | 
29 | CCCCOC(=O)C(C)Oc1ccc(Oc2ccc(C(F)(F)F)cn2)cc1 (stereo not given) | inactive | 
30 | CN(C)C(=O)Nc1ccc(Cl)c(Cl)c1 | inactive | 
31 | COC(=O)c1ccc(I)cc1S(=O)(=O)NC(=O)Nc1nc(C)nc(OC)n1 | inactive | 
32 | O=C(O)c1ccccc1 | inactive | 
33 | CC(C)(c1ccc(O)cc1)c1ccc(O)cc1 | inactive | 
34 | O=C(O)C1(C(=O)Nc2ccc(Cl)cc2Cl)CC1 | inactive | 
35 | CCCOC(=O)c1ccc(C(=O)OCCC)nc1 | inactive | 
36 | CC(=O)[C@H]1CC[C@H]2[C@@H]3CCC4=CC(=O)CC[C@]4(C)[C@H]3CC[C@]12C |  | 7.49 µM (active)
37 | C=CCOC(Cn1ccnc1)c1ccc(Cl)cc1Cl (stereo not given) | inactive | 
38 | CCCCOC(=O)[C@@H](C)Oc1ccc(Oc2ccc(C(F)(F)F)cn2)cc1 | inactive | 
39 | COc1nc(C)nc(NC(=O)NS(=O)(=O)c2ccccc2OCCCl)n1 | inactive | 
